BCR signal inh – inhibitors of chronic active B-cell receptor signaling; Potency, µM (top dose mostly 46.1 µM), for inactives: top-dose activity change, negative = inhibition, usual class: inhibitors; 0.05% of 340,000 active; ABC-DLBCL IkBa-CBG/CBR reporter, luminescence ratio, 4 h; AID 493014; active means well fitted inhibition curve with a large enough effect in the signal ratio, with a control signal flat, not every such curve was filed as active; inconclusive means small, poorly fitted or top-dose-only effect, or effect the other way, or a change in a side signal; the % refers to the signal ratio;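 further: potency means the concentration at half of the fitted maximal effect; plate controls were basal doxycycline-induced cells for no effect and cells given 10 µM MG132 for full effect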
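Doxycycline induced both beetle luciferases in TMD8 lymphoma cells; IKK-driven degradation limits the IkappaBalpha-fused green signal, while red luminescence normalises for cell number and nonspecific effects. Compounds tested up to 46 uM, 4 hrs.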
12-LOX inh – inhibitors of human 12S-lipoxygenase ALOX12. P18054. purified 12hLO, xylenol orange hydroperoxide absorbance. Potency, µM (doses to about 108 µM), for inactives: at the top dose activity change, negative = inhibition, usual class: inhibitors. 1.1% of 580,000 active. AID 1671190; active means well fitted inhibition curve with a large enough effect; inconclusive means small, poorly fitted or top-dose-only effect, or another doubt; inactive means no such curve, though single readings can be large or run the other way; further: potency means the concentration at half of the fitted maximal effect; on the % scale 0 is the no-effect control and ±100 the full control effect
Target sequence (P18054 whole entry, looked up): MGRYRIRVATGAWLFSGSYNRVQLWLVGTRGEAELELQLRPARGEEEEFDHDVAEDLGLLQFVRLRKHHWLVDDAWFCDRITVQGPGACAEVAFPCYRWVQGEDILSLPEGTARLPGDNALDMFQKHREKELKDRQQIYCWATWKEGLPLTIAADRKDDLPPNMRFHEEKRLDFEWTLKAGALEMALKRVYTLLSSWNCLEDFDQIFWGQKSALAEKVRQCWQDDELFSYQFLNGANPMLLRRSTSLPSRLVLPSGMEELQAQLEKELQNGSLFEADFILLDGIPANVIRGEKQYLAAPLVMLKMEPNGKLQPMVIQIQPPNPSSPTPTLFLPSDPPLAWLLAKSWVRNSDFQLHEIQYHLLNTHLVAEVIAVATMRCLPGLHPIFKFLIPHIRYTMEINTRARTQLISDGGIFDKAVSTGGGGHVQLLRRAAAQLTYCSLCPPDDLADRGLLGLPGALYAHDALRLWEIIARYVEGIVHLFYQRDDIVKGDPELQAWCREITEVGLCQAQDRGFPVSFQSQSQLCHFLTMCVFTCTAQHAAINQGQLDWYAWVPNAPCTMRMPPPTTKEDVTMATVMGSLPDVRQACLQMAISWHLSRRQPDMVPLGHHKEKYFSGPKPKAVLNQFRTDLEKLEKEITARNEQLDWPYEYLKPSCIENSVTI
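Purified human 12hLO (150 nM final) in 25 mM Hepes, 0.01% Triton X-100, pH 7.0 was preincubated 15 min at room temperature with compound. Then 40 uM arachidonic acid was added, 30 min. Hydroperoxide was read by Fe-XO absorbance ratio 573/405 nm.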
ClpP mod – qHTS Assay for Activators of ClpP; Potency, µM (doses to about 57.5 µM), for inactives: top-dose activity change, negative = active; ATP-dependent Clp protease proteolytic subunit (Bacillus subtilis (strain 168)), P80244; 1.9% of 340,000 active; purified B. subtilis ClpP, FRET peptide cleavage, 20 min; AID 651965, 2013; active means well fitted falling curve with a large enough effect; inconclusive means small, poorly fitted or top-dose-only effect; inactive means no such curve, though single readings can be large or run the other way; further: potency means the concentration at half of the fitted maximal effect; the source files actives as falling curves though it sought activators and does not explain the sign; nearly all actives have a fitted effect of over 65% in size
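ClpP 10 microg/mL final, pH 8 Tris/KCl buffer with BSA, glycerol, Tween-20; compound pinned in; FRET-FV substrate; RT 20 min; Ex320/Em430; ΔFRET vs ADEP 5.8 microM, DMSO, no enzyme.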
LDHA block – LDHA (human) enzyme inhibition. P00338. purified LDHA, NADH/diaphorase-resazurin fluorescence; hits give low values. activity change, % (values are at about 110 or 230 µM). 0.15% of 480,000 active. AID 1347041; in the data active means activity change below about -30%; inconclusive means mostly about -25% to -30%;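 further: plate controls were DMSO wells for no effect and wells without enzyme for full effect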
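Human LDH5 (2 nM) was incubated with 0.06 mM NADH and 0.2 mM pyruvate for 5 min at room temperature in Tris pH 7.4. Remaining NADH was coupled through diaphorase/resazurin, and resorufin fluorescence was read at 0 and 20 min.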
KCNH2 WT inh – inhibitors of human wildtype KCNH2 potassium channel | Q12809 | U2OS, BacMam KCNH2, thallium flux FluxOr; hits give low values | activity change, % at 1.84 µM | 0.37% of 340,000 active;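 active means maximum activity change below -70%; inconclusive means maximum activity change between -70% and -50%; inactive means maximum activity change above -50%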; further: on the % scale 0 is the no-effect control and ±100 the full control effect
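U2OS cells transduced with wild-type KCNH2 virus are loaded with FluxOr dye for 45 min, and thallium flux is measured in kinetic reads before and after stimulation buffer. Rate constants are normalized to DMSO controls.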
KCNH2 3.1 block – blocks the human KCNH2 3.1 channel isoform; U2OS KCNH2 3.1, thallium flux FluxOr; hits give low values; activity change, % (tested at about 1.8 µM); 0.95% of 340,000 active; AID 720553;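 active means maximum activity change below -70%; inconclusive means maximum activity change from -70% to -50%; inactive means maximum activity change above -50%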;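 further: thallium influx rate constant from kinetic fluorescence after stimulation buffer; on the % scale 0 is the no-effect control and ±100 the full control effect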
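Normalized rate constant (relative to positive and negative DMSO controls) derived from a 2 min kinetic fluorescence read after stimulation; U2OS cells expressing the 3.1 isoform via virus at 1.77 x 10^8 /mL.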
Active calls of the source: *; ? = inconclusive; · = not tested or not shown; [ ] = remark or other dose. Compounds with a hit are over-represented: about 3% of the library has one in this group of screens.

SMILES	BCR signal inh	12-LOX inh	ClpP mod	LDHA block	KCNH2 WT inh	KCNH2 3.1 block
CCc1ccc(C(=O)N2CCC(Oc3ccc(C(N)=O)cn3)CC2)cc1	·	6.4%	·	·	·	·
COc1ccc(OC)c(/C=C/C(=O)OC2(C(F)(F)F)C(=O)Nc3c2ccc2ccccc32)c1 (stereo not given)	·	-83.6%	·	14.8	·	·
COc1ccc(/C=C2\C(=O)ON=C2c2ccccc2)cc1OC	7.2%	7.08µM*	-0.1%	-50.1*	4.9	-9.6
COCc1cc(C)n(CC(=O)Nc2ccc(Cl)cc2Cl)c(=O)c1C#N	10.1%	-26.4%	25.1µM*	-4.7	-9.1	-4.8
O=C(NCCCn1ccnc1)Nc1ccc(Cl)cc1	?	13.4%	-2.0%	-1.6	1.9	-71.2*
COc1cc2c(cc1OC)C(C)N(CCc1ccc(Cl)cc1)CC2 (stereo not given)	·	?	·	-11.7	-12.0	-84.4*
CC(=O)Nc1ccc2nc(SCc3cccc(Br)c3)sc2c1	·	?	·	7.5	·	·
Cc1cc(S(=O)(=O)Nc2cccc3c2CCCC3)ccc1OCC(=O)O	·	?	·	8.9	·	·
Cc1ccc(C(=O)NCC(c2ccco2)N2CCCCC2)s1 (stereo not given)	9.0%	2.1%	-0.6%	-0.1	15.1	-70.7*
O=C(COc1ccccc1)N1CCC2(CC1)NC(=O)N(c1ccccc1Cl)N2	·	-93.6%	·	·	·	·
COC(=O)CSc1nc2ccsc2c(=O)n1Cc1ccco1	·	-1.6%	·	-8.6	·	·
COc1ccc(C(=O)C(C)OC(=O)C23CC4CC(CC(Br)(C4)C2)C3)c(OC)c1 (stereo not given)	·	12.6%	·	1.5	·	·
Cc1cccc(C)c1-n1nnnc1SC(C(=O)N1CCOCC1)c1ccccc1 (stereo not given)	·	0.0%	·	2.3	·	·
O=C(O)c1ccccc1NCc1ccncc1	-5.6%	-10.4%	14.1µM*	3.6	7.4	-17.8
O=C(Cc1ccccc1)Nc1nnc(-c2cccc([N+](=O)[O-])c2)s1	?	14.7%	31.6µM*	-1.5	-3.3	-2.2
O=C(O)c1[nH]c2ccccc2c1NS(=O)(=O)Cc1ccccc1	12.1%	0.0%	28.2µM*	-1.9	-10.5	6.8
O=C(N/C(=C/c1cccc(Br)c1)c1nc(=S)[nH][nH]1)c1ccccc1	?	35.5µM*	-0.6%	-0.4	20.6	-4.9
COc1ccc(OC)c(NC(=O)Cn2cnc3c(cnn3-c3ccccc3)c2=O)c1	6.4%	-9.6%	-0.8%	4.1	1.3	-8.4
COc1cc(CN2CCC(n3nccc3NC(=O)c3ccccc3OC)CC2)ccc1F	?	5.5%	1.3%	3.4	-106.1*	-70.1*
CSc1nc2c([nH]1)c(=S)n(C)c(=O)n2C	·	-10.3%	·	4.6	-7.2	-6.3
Cc1cc(C)n2cc(CSc3nncn3C)nc2n1	1.0%	?	·	-8.3	-8.3	12.9
CCCC(=O)N1CC(=O)Nc2ccc(F)cc2C1c1ccccc1 (stereo not given)	?	1.9%	-1.6%	-10.5	1.0	-86.6*
O=C(C1CCCCC1)N1CCC2(CC1)NC(=O)N(c1cccc(F)c1)N2	·	1.41µM*	·	·	·	·
CC(C)Cc1cc(CNc2nccc(-c3cc(C(=O)O)ccn3)n2)no1	·	57.3%	·	·	·	·
COc1ccc(C(=O)NS(C)(=O)=O)cc1F	·	?	·	4.2	·	·
SMILES	BCR signal inh	12-LOX inh	ClpP mod	LDHA block	KCNH2 WT inh	KCNH2 3.1 block
CCOC(=O)CS(=O)(=O)c1nc(-c2ccccc2)cc(C(F)(F)F)n1	?	59.6%	-7.9%	-4.5	-0.8	-1.6
CC(C)CN1C(=O)c2ccc(NC(=O)c3ccccc3F)cc2C1=O	-18.6%	-4.3%	31.6µM*	-9.7	-4.2	0.1
CCOC(=O)c1nn(-c2ccccc2)c(=O)cc1SC(C)CC (stereo not given)	-2.0%	18.2%	0.6%	8.4	24.6	34.7
O=C(c1cc(-c2ccccc2O)on1)N1CCc2ccccc2C1	?	?	-0.5%	-0.8	-7.2	15.2
O=C(NCCCn1ccnc1)/C(=C\c1cccnc1)NC(=O)c1ccccc1F	-2.2%	390.2%	1.7%	-1.4	-2.6	-5.5
O=C(Nc1oc2ccccc2c(=O)c1-c1ccc2c(c1)OCO2)C1CCCCC1	·	-19.6%	·	4.3	·	·
COc1cc(C(=S)N2CCN(c3cccc(Cl)c3)CC2)ccc1O	-27.7%	44.7µM*	·	-1.4	-0.6	-7.8
CCCCCCCC(=O)N/N=C(\C)c1ccc(O)cc1O	1.4%	21.5%	15.9%	-4.6	5.4	5.6
COc1ccccc1CNC(=O)CSCc1nc(-c2ccc(OC)c(OC)c2)oc1C	·	1.0%	?	-2.2	·	·
COc1cc2cc(CN(C(=O)NC3CCCCC3)C3CCCC3)c(=O)[nH]c2cc1OC	?	1.0%	25.1µM*	1.6	7.4	5.8
N#Cc1nc(-c2ccc(OCc3ccc(Cl)cc3)cc2)oc1NCc1ccco1	·	-28.6%	·	-1.9	·	·
C=CCNc1ncnc2c1[nH]c1ccc(Cl)cc12	?	-5.3%	28.2µM*	-11.9	0.3	-0.2
CSc1nc(-c2ccccc2)c(-c2ccccc2)[nH]1	5.8%	0.8%	15.8µM*	-6.9	-5.7	3.9
Cc1nc(NC(C)C)sc1C(=O)NCCc1ccccc1	·	14.7%	·	-0.6	·	·
COC(=O)c1ccc(CNC(=O)c2ccc(OCC(=O)N3CCOCC3)c(OC)c2)cc1	?	-5.2%	·	-6.4	-152.5*	-193.2*
CCCCCCC12C(=Cc3cc4c(cc31)OCCO4)c1cc(OC)c(OC)cc1C(CC(=O)OC)N2C(=O)OC (stereo not given)	·	-23.1%	·	·	·	·
NC(=O)CC(NC(=O)c1ccccc1)c1ccc(N2CCN(c3ccccn3)CC2)c([N+](=O)[O-])c1 (stereo not given)	-13.2%	?	1.6%	-4.4	-7.1	-129.6*
S=c1nc(-c2ccccc2Cl)[nH][nH]1	6.3%	15.8µM*	-0.3%	1.8	1.6	13.7
CCCCCCC(=O)NN1CCN(C)CC1	?	35.1%	2.7%	-2.7	-256.9*	13.0
CC1(C)C2CC=C(/C=N/NC(=S)Nc3ccc(SC(F)F)cc3)C1C2 (stereo not given)	·	31.6µM*	·	-4.0	·	·
OC(CN1CCN(c2ncc(C(F)(F)F)cc2Cl)CC1)c1ccccc1 (stereo not given)	-4.0%	-30.7%	1.5%	-1.0	-3.7	?
CCOC(=O)c1c(NC(=O)c2ccco2)sc2c1CCCCC2	-1.3%	-16.2%	35.5µM*	6.8	-8.0	-2.7
